This note sets out measurements from PubChem BioAssay AID504408 (Broad Institute, 2011).

The whole screen tested about 300,000 compounds, of which about 5,200 (1.7%) were called active. This is one part of a sample in which actives are shown more often than they occur.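 How the source made its calls: active means mean replicate activation of at least 50% with a set share of replicates each reaching 50%; inconclusive means only one of those two conditions met; inactive means mean below 50% and too few replicates reaching it.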

This assay is described as follows: HSF-1 response element luciferase induction – NIH3T3-HGL cells, MG132 stress, luminescence, single point, primary screen (AID 504408).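 Further: 0% = median of the neutral control wells and 100% = twice that signal.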 The note with it: NIH3T3-HGL HSF-1 luciferase reporter, MG132, 8 h; at 9 µM; hits give high values; 100% = twice DMSO control signal.
On to `O=C(Nc1cc2c3c(c1)CC(=O)N3CCC2)c1ccccc1F`, for which the activation was -11.8% (inactive).

`O=C(/C=C/c1ccc([N+](=O)[O-])o1)NNC(=O)c1ccc(F)cc1`: the activation was 71.3% (active).

On to `CCOC(=O)C1=C(c2ccc(OC)cc2)C(=O)c2ccccc2C1=O`, for which the activation was 82.9% (active).

`COc1cccc(/C=C/C(=O)OCC(=O)N2CCCc3ccccc32)c1`: the activation is -15.2% (inactive).

On to `Cc1nc(C)c(C(=O)N(c2ccc(C)c(C)c2)C(C(=O)NCc2ccco2)c2ccccc2)s1` (stereo not drawn), for which the activation is -5.39% (inactive).

In the case of `Cc1ccc(-c2nc3ccccc3[nH]2)cc1N`, the activation is 36.7% (inactive).

Consider `Cc1ccc(N(CC(=O)Nc2cccc(N(C)S(C)(=O)=O)c2)S(C)(=O)=O)cc1`, for which the activation is 0.04% (inactive).

As for `N#Cc1ccc(C2N=C(c3ccccc3)NO2)cc1` (stereo not drawn), the activation is 56.2% (active).

In the case of `O=C(Nc1ccc(F)c([N+](=O)[O-])c1)C1CCCO1` (stereo not drawn), the activation was 9.04% (inactive).

Turning to `CCC(=O)NC(=S)Nc1ccc(NC(=O)c2ccco2)c(Cl)c1`, the activation is 7.81% (inactive).

For `C=CCN1C(=O)C(Cc2cccc(Cl)c2)S/C1=N/N=C/c1ccco1` (stereo not drawn), the activation is 23.1% (inactive).

Regarding `Nn1cnnc1N/N=C/c1cc([N+](=O)[O-])c(Cl)cc1Cl`, the activation was 56.4% (active).

`Cc1ccc(S(=O)(=O)N(CC(=O)N2CCc3ccccc3C2)c2cccc(Cl)c2)cc1`: the activation was 13% (inactive).

For the compound `O=C(NCCCN1CCCC1=O)c1ccc(S(=O)(=O)Nc2ccccc2)cc1`, the activation was 16.8% (inactive).

As to `Cc1ccc(S(=O)(=O)N(C)c2ccc(OCC(=O)OCc3ccc(C#N)cc3)cc2)cc1`, the activation was -4.36% (inactive).

For `CC(C)CC(=O)N/C(N)=N/c1nc2ccccc2s1`, the activation was 10.3% (inactive).

On to `O=C(NCCN1CCCC(O)C1)c1cc(COc2c(F)cccc2F)on1` (stereo not drawn), for which the activation was -5.99% (inactive).

Regarding `O=C(NCCSc1ncc(-c2ccccc2)[nH]1)c1ccco1`, the activation is 10.6% (inactive).

For `O=C(NCCS(=O)(=O)NCc1ccc(F)cc1)c1ccccc1`, the activation was 2.75% (inactive).

As for `Cc1ccc(-n2cc3ccc([N+](=O)[O-])cc3n2)cc1`, the activation is 59.2% (active).

For the compound `COc1ccc(C2=NN(c3ccccc3)C(c3cccs3)C2)cc1` (stereo not drawn), the activation is 50.9% (active).

As for `Cc1cccc(N2C(=O)SC(N(CC(=O)O)c3cccc(C)c3)C2=O)c1` (stereo not drawn), the activation is 17.2% (inactive).

Turning to `O=C(NCCc1c[nH]c2ccccc12)c1cc2ccccc2oc1=O`, the activation is 62.1% (active).

Regarding `CCCCn1c(N)c(N(CC(C)C)C(=O)c2cccc(S(=O)(=O)N3CC(C)OC(C)C3)c2)c(=O)[nH]c1=O` (stereo not drawn), the activation is -0.424% (inactive).

Turning to `Cc1ccc(C(=O)/C=C/c2c(C)nn(-c3ccccc3)c2Cl)cc1`, the activation is 42.3% (inactive).

Take `CCc1noc(C)c1C(=O)NNC(=O)c1ccc(F)cc1`: the activation is 7.94% (inactive).

`CCc1c(C)sc(NC(=O)c2cccs2)c1C(N)=O`: the activation was 39.5% (inactive).

Regarding `c1cnc(N2CCN(c3ccc4ccccc4n3)CC2)nc1`, the activation is 53.3% (active).

In the case of `Cc1ccc(SCCC(=O)OCC(=O)Nc2ncc(Cl)cc2Cl)cc1`, the activation is 1.1% (inactive).

`CN(C)S(=O)(=O)c1ccc(N2CCCC2)c(C(=O)Nc2ccc(Br)cc2F)c1`: the activation was 14.1% (inactive).

For the compound `Cc1ccccc1NC(=O)C(C)OC(=O)CCC(=O)N(CC(C)C)c1c(N)n(CC(C)C)c(=O)[nH]c1=O` (stereo not drawn), the activation was -9.04% (inactive).

On to `O=C(CCCN=C1NS(=O)(=O)c2ccccc21)OCC(=O)c1ccc(F)c(F)c1`, for which the activation is -1.2% (inactive).

`COc1cccc(NC(=O)CN(C)C(=O)CSCc2nc3scc(-c4cccs4)c3c(=O)[nH]2)c1`: the activation was 0.833% (inactive).

As for `O=C(Cc1c(O)c2ccccc2[nH]c1=O)NCc1ccccc1`, the activation is 55.5% (active).

For `COc1ccc2c(Cl)c(C(=O)NCc3ccco3)sc2c1`, the activation was 59.8% (active).

For the compound `CC(Oc1ccc(Cl)cc1)C(=O)Nc1ncccn1` (stereo not drawn), the activation was 9.27% (inactive).

Consider `CC(=O)Nc1ccc(NC(=O)C(C)OC(=O)C2CC(=O)N(CCc3ccccc3)C2)cc1` (stereo not drawn), for which the activation was -21.8% (inactive).

For `CCOc1ccc(NS(=O)(=O)c2ccc(C(=O)NCC(c3ccccc3OC)N3CCCC3)cc2)cc1` (stereo not drawn), the activation is -2.02% (inactive).

In the case of `Cc1nn(C)c(C(=O)NNC(=S)NC2CCCCC2)c1Cl`, the activation is 22.3% (inactive).

Turning to `CCOC(=O)N1CCN(Cc2nnc(-c3ccccc3Cl)o2)CC1`, the activation is -16.1% (inactive).

As for `CCC(=O)c1ccc(OCC(=O)OCC(=O)NC2CCCCCC2)cc1`, the activation is -11.2% (inactive).

In the case of `CCOC(=O)N1CCN(C(c2cccnc2)c2ccc3cccnc3c2O)CC1` (stereo not drawn), the activation is 67.9% (active).

With `CCCCC(=O)Nc1cc(C)c2c(=O)oc3ccccc3c2n1`, the activation was 6.46% (inactive).

For the compound `Cc1ccc(NC(=O)CSc2nc(=O)n(CCN(C)C)c3c2CCCC3)c(C)c1`, the activation was -10.7% (inactive).

In the case of `COc1ccc(-c2cc(C(=O)NCCCn3ccnc3)no2)cc1`, the activation is -2.3% (inactive).

As for `O=C(Nn1c(-c2ccccc2)nc2ccccc2c1=O)c1ccc([N+](=O)[O-])cc1`, the activation is 19.1% (inactive).

For `O=C(Nc1ccc(NC(=O)c2ccco2)c(Cl)c1)c1cccc([N+](=O)[O-])c1`, the activation was 0.794% (inactive).

On to `CC(=O)Nc1ccc(/C=C/C(=O)c2ccccc2)cc1`, for which the activation was 30.2% (inactive).

On to `CCOC(=O)/C(C#N)=C/c1ccc(N2CCN(Cc3ccccc3)CC2)cc1`, for which the activation was -3.55% (inactive).

Turning to `CCCn1c(SCC(=O)c2ccc3c(c2)OCCO3)nnc1C(C)C`, the activation is 62.4% (active).

In the case of `CCC(=O)Nc1ccc2nn(-c3ccc(F)cc3)nc2c1`, the activation was 63.6% (active).

`NC(=O)c1ccccc1N=Cc1ccc2ccccc2c1`: the activation was 75.3% (active).

Regarding `O=C1CCCC(O)=C1C=NCCc1ccccc1`, the activation is 21% (inactive).

`CCN(CC(=O)Nc1cc(Cl)ccc1C)C(=O)CN1C(=O)NC2(CCCC2)C1=O`: the activation was -8.94% (inactive).

On to `COc1cc(/C=N\Nc2ccc([N+](=O)[O-])cn2)ccc1OCC(=O)O`, for which the activation was 0.194% (inactive).

For `COc1cc(NC(=O)c2cc([N+](=O)[O-])ccc2Br)ccc1NC(=O)c1ccco1`, the activation is 111% (active).

Consider `S=C(Nc1cccc(Cl)c1)Nc1ccc2cn[nH]c2c1`, for which the activation is 20.2% (inactive).

Take `Cc1ccc(F)c(NC(=O)CCOc2ccccc2C)c1`: the activation was 7.19% (inactive).

On to `Cc1ccc(C(=O)C(C)OC(=O)Cc2n[nH]c(=O)c3ccccc23)cc1C` (stereo not drawn), for which the activation was -0.0365% (inactive).

On to `NC(=O)c1ccsc1NC(=O)c1ccco1`, for which the activation was 26.5% (inactive).

Turning to `Cc1onc(C(=O)Nc2ccc3c(c2)OCO3)c1[N+](=O)[O-]`, the activation is 10.2% (inactive).

Turning to `Cc1c(C)n2c(SCC(=O)NC3CCCC3)nnc2[nH]c1=O`, the activation was -15.2% (inactive).

In the case of `Cc1ccc(S(=O)(=O)N(C)c2ccc(OCC(=O)OCC(=O)N(CC#N)c3ccccc3)cc2)cc1`, the activation is 7.96% (inactive).

`CN(C1CCS(=O)(=O)C1)S(=O)(=O)c1ccc2ccccc2c1` (stereo not drawn): the activation was -4.34% (inactive).

On to `O=S(=O)(c1ccccc1)N1CCC(c2ccccc2)CC1`, for which the activation is -26.8% (inactive).

Consider `CCCC(=O)N(CCN1CCOCC1)c1nc2ccc(OCC)cc2s1`, for which the activation is 5.04% (inactive).

Consider `O=C(NCCN1CCOCC1)c1ccc2c(c1)N(Cc1ccc(Cl)cc1)CCS2`, for which the activation is 16.5% (inactive).

Take `Cn1cccc1C(=O)NNC(=O)COc1ccc(Br)cc1`: the activation was 1.2% (inactive).

As for `CCN(CC(=O)Nc1c(F)cccc1F)C(=O)c1ccc(-c2ccccc2)cc1`, the activation is 0.0275% (inactive).

In the case of `CCOc1ccc(NS(=O)(=O)c2ccc(C(=O)NC3CCN(Cc4ccccc4)CC3)cc2)cc1`, the activation was -18.5% (inactive).

As for `O=C(Nc1ccccc1-c1nc2ccccc2[nH]c1=O)c1cccs1`, the activation was -0.37% (inactive).

Consider `COc1ccc(-c2csc(-c3cccs3)n2)cc1OC`, for which the activation is 19.1% (inactive).

With `O=C(c1ccccc1F)N1CCN(S(=O)(=O)c2ccc(Br)cc2)CC1`, the activation was -5.95% (inactive).

As for `O=C(COC(=O)Cn1[nH]c(=O)c2ccccc2c1=O)Nc1c(Cl)cccc1C(F)(F)F`, the activation is -2.68% (inactive).

In the case of `COc1ccc(C(=O)Oc2ccc(-c3nnco3)cc2)cc1S(=O)(=O)N1CCOCC1`, the activation is 7.88% (inactive).

`Cc1cccc(NC(=O)NC(=S)NC(=O)c2ccccc2)c1`: the activation was 13.9% (inactive).

Regarding `Cc1ccc(O)c(NC(=O)c2cc(-c3ccco3)on2)c1`, the activation is 113% (active).

As for `CC(=O)c1c(C)[nH]c(C(=O)CN2C(=O)NC(C)(C)C2=O)c1C`, the activation is -22.1% (inactive).

`Nc1cccc(-c2cc(-c3ccccc3)nc(-c3cccc(N)c3)n2)c1`: the activation was -6.32% (inactive).

Take `CC(Oc1ccc(F)cc1)C(=O)Nc1cc(S(=O)(=O)N2CCOCC2)ccc1N1CCN(C)CC1` (stereo not drawn): the activation was -1.39% (inactive).

For `CCOC(=O)C(C(=O)OCC)C(C#N)c1ccccc1` (stereo not drawn), the activation was 14.7% (inactive).

As to `COc1cc(OC)nc(S(C)(=O)=O)n1`, the activation was -10.3% (inactive).

Turning to `Cc1cccc(C(=O)OC(C)C(=O)NC2CCCc3ccccc32)c1O` (stereo not drawn), the activation was -1.67% (inactive).

For `C#CCOc1ccccc1/C=C1/C(=O)ON=C1C`, the activation is -2.14% (inactive).

With `O=[N+]([O-])c1ccc(S(=O)(=O)Nc2cccc(-c3ccc(N4CCCC4)nn3)c2)cc1`, the activation was -7.69% (inactive).

Regarding `Cc1ccc(SCC(=O)Nc2nncs2)cc1`, the activation is -2.82% (inactive).

For the compound `Cc1ccn2c(=O)nc(SCC(=O)NCc3ccc4c(c3)OCO4)nc2c1`, the activation was -9.78% (inactive).

As for `Cc1cccc(-c2noc(-c3ccc(F)cc3)n2)c1`, the activation is 55% (active).

As to `CN(N)c1nc(N2CCCC2)nc(N2CCCC2)n1`, the activation was -5.13% (inactive).

As to `Nc1cccc2c1C(=O)N(Cc1nnc(-c3ccccc3Br)o1)C2=O`, the activation is 54.8% (active).

Consider `Cc1ccn2c(=O)nc(SCC(=O)NCc3ccc(F)cc3)nc2c1`, for which the activation is 16.8% (inactive).

With `Fc1ccc(-c2csc(-c3ccc(C4SCCS4)cc3)n2)cc1F`, the activation is 23.4% (inactive).

As for `CCOC(=O)C1=C(CN2CCc3ccccc32)NC(=O)NC1c1cccc([N+](=O)[O-])c1` (stereo not drawn), the activation is 39.3% (inactive).
